Results taken from PubChem BioAssay AID493169 (National Center for Advancing Translational Sciences (NCATS), 2011).
Results filed as inconclusive are left out. Where a call stands in place of a potency, no number is given. Activity calls are given as the source filed them. Calls come from the whole dose curve; as a rule, active = well fitted inhibition curve with a large enough effect; inconclusive = small, poorly fitted or top-dose-only effect; inactive = flat fitted curve, though single readings scatter.

assay: CHOP2 Reporter Counterscreen Assay for Inhibitors of Ubiquitin-specific Protease USP2a; conditions: purified enterokinase, fluorogenic substrate, 485/531 nm; series mostly up to 38.3 µM;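 note: activated enterokinase alone at 50 pM in a cell-free format rather than USP2a or CHOP2; nearly all actives have a fitted effect of over 55% in size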
Summary of the method: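 Fluorescence (485/531 nm) read 10 min after adding 25nM reporter substrate to 50 pM activated EK preincubated 30 min RT with compound; Tris pH 8.0/CaCl2/CHAPS buffer. Data normalized to buffer-alone inhibition; concentration-response curves fitted.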
Potency is the fitted concentration of half-maximal effect.

SMILES | Potency
CCOC(=O)N1CCN(C(=O)CN(c2cccc(C)c2)S(=O)(=O)c2ccccc2)CC1 | inactive
CC(OC(=O)CN(C)S(=O)(=O)c1ccc(Cl)cc1)C(=O)Nc1ccc(N2CCOCC2)cc1 (stereo unspecified) | inactive
O=C(c1ccc(CS(=O)(=O)c2ccc(Br)cc2)o1)N1CCCC1 | inactive
CCOc1ccc(C(=O)c2ccc(OCC)c(N)c2)cc1N | inactive
COCc1cc(C)nc(OCC(=O)N/N=C\c2cc(C)n(-c3cccc(C(F)(F)F)c3)c2C)c1C#N | inactive
Cc1ccc([C@@H]2CC=C(C(=O)O)[C@H](c3cccc(Cl)c3)N2S(=O)(=O)c2ccc(C)cc2)cc1 | inactive
CCOC(=O)C1CCCN(C(=O)c2cc(-c3ccco3)nc3ccccc23)C1 (stereo unspecified) | 5.62 µM (active)
O=c1cc(CO)oc(CN2CCN(Cc3ccccc3)CC2)c1O | inactive
COc1ccc(NC(=O)CSc2nnc(-c3ccccc3Cl)n2Cc2ccco2)c(OC)c1 | inactive
CC1=CC(C)(C)N(C(=O)c2ccccc2)c2ccccc21 | inactive
C[C@@H]1CN([C@@H](C)CO)C(=O)c2cc(NC(=O)CCC(F)(F)F)ccc2O[C@H]1CN(C)S(=O)(=O)c1ccc(Cl)cc1 | inactive
CC(=O)Nc1ccc(Nc2cc(C)nc(Nc3ccc(NC(C)=O)cc3)n2)cc1 | inactive
CCCCCCCCCCOC(=O)Cn1c(COc2ccccc2)[n+](C)c2ccccc21 | 11.2 µM (active)
COC1=CCC2([N+](=O)[O-])CN(CCO)CC1([N+](=O)[O-])C2 (stereo unspecified) | inactive
COc1ccc(CCn2c(O)cc3nn(-c4nc5ccccc5s4)c(=O)c-3c2C)cc1 | 11.2 µM (active)
COCc1cc(C)nc(SCC[N+](C)(C)CC(=O)Nc2cccc(C(F)(F)F)c2)c1C#N | inactive
COC(=O)c1[nH]c(=O)c2ccccc2c1OCc1ccccc1 | inactive
C#CCOCCOCCOCCNc1nc(N2CCN(C(=O)CCCCCCCCCCNC(=O)[C@H]([C@@H](C)CC)n3cc(CCCCCN)nn3)CC2)nc(N2CCN(C(=O)CCCCCCCCCCNC(=O)[C@H](CCCCN)n3cc(CCCC(=O)O)nn3)CC2)n1 | 7.94 µM (active)
CC1CCCC(N2CCN(C(=O)c3cccc(F)c3)CC2)C1 (stereo unspecified) | inactive
Cc1ccc(N2CN=c3s/c(=C\c4cccnc4)c(=O)n3C2)cc1 | inactive
Cc1cc(C)n2cc(CSc3nnnn3-c3ccccc3C)nc2n1 | inactive
